These results are taken from PubChem BioAssay AID652208 (Broad Institute, 2013).

Measured potencies and affinities stand elsewhere. The source made the active and inactive calls.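 Rule for the calls: active = Loss of cell signal with fitted half-effect dose at or below twice the top valid tested dose; inconclusive = Poor fit, or flat fit from -70 to -30 percent; inactive = Half-effect above limit, rising signal, or flat within 30 percent.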

This assay is described as follows: viability loss in HEK293T cells – cell-based, cherry-picks, cytotoxicity control for HIV Vif inhibitor project, dose response (AID 652208). The note with it: CellTiter-Glo luminescence, 24 h; series mostly up to 26 µM.
As to `COc1ccc(CNC(=O)CN2C(=O)NC(c3ccccc3)(c3ccccc3)C2=O)cc1`, the result was inactive.

With `COc1ccc(C(=O)NC2CC3CCCC(C2)N3Cc2ccccc2)cc1OC` (stereo not drawn), the call was inactive.

On to `Cc1ccc(-c2nn3c(C)nnc3c3ccccc23)cc1S(=O)(=O)NCc1ccccc1`, for which the call was inactive.

For the molecule `Cc1ccc(-n2nnc3c(=O)n(CC(=O)OCc4ccccc4)cnc32)cc1`, the molecule was called inactive.

For `COc1ccc(CC(=O)OCC(=O)NCc2ccc(Cl)cc2)cc1`, the molecule was classed as inactive.

Regarding `O=C(Nc1nn[nH]n1)c1cc(-c2ccc(Cl)c(Cl)c2Cl)nc2ccccc12`, the call was inactive.

With `Cc1ccc(CNCCCSc2ncccn2)cc1`, the call was inactive.

For `CCN1C(=O)c2cccc3c(S(=O)(=O)Nc4ccccc4O)ccc1c23`, the call was inactive.

As to `COc1cccc(-c2cc(NC=O)c3ncc(-c4cc(OC)c(OC)c(OC)c4)n3c2)c1`, the outcome was inactive.

On to `Cc1cc(S(=O)(=O)N2CCOCC2)ccc1OCC(=O)NCCN1CCOCC1`, for which the molecule was called inactive.

`O=C(CCCOc1ccc(Br)cc1)NNC(=O)c1ccncc1`: the molecule was called inactive.

For `Cc1cc(NS(=O)(=O)c2ccc(NC(=O)c3ccc(Cl)cc3Cl)cc2)no1`, the call was inactive.

For the molecule `CCC(C)NC(=O)Cn1c(=O)n(-c2ccccc2)c(=O)c2ccc(C(=O)NCc3ccco3)cc21` (stereo not drawn), the result was inactive.

As for `O=C(NC1CCCc2ccccc21)c1ccccc1Br` (stereo not drawn), the outcome was inactive.

For `CN(C)c1ccc(/C=C2\SC(N3CCCCC3)=NC2=O)cc1`, the molecule was called inactive.

On to `Cc1ccnc(SCC(=O)n2c3c(c4ccccc42)CC(C)CC3)n1` (stereo not drawn), for which the result was inactive.

Consider `C/C=C/c1ccc(OCCNCc2ccccc2)c(OC)c1`, for which the outcome was inactive.

As for `COc1c2ccoc2nc2c(OC)c(OC[C@@H](O)C(C)(C)O)ccc12`, the call was inactive.
